Assay results: the supplement of paper PMC11219838
Unmarked numbers belong to inactive results.

Test system: Caenorhabditis elegans L1 (N2)
Assay: survival and reproduction score of C. elegans L1 (0: 0-10 living worms, 1: 11-20, 2: 21-50, 3: >50, 4: overgrown) (score 0-4); higher = more worms, less nematicidal, active = 1 or less; extreme values may be limits of the assay
Conditions: 60 µM; 6 days; temperature: 20 °C
Procedure, shortened: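 Synchronized C. elegans N2 L1s (about 20 per well) were grown in 96-well plates in liquid NGM with E. coli HB101 and compound at 60 µM final (0.6% v/v DMSO), shaken sealed at 200 rpm and 20 °C for 6 days. The ordinal score for survival and reproduction counted living worms per well under a dissection microscope. The scale ran 0 (0–10 worms) to 4 (overgrown, starved), averaged over two biological replicates.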

| SMILES | survival and reproduction score |
| --- | --- |
| COc1nc(C)ccc1-c1noc(-c2ccc(Cl)cc2)n1 | 4 |
| Cc1cccc(-c2noc(-c3ccc(Cl)cc3)n2)c1 | 4 |
| COc1ccccc1OCc1nc(-c2ccc(Cl)cc2)no1 | 4 |
| O=C(CSc1nnc(-c2ccco2)o1)Nc1ccccc1F | 4 |
| CC(Oc1ccccc1)c1nc(-c2ccccn2)no1 (centres undefined) | 4 |
| CCOc1ccccc1-c1nc(-c2ccc(Cl)cc2)no1 | 4 |
| Cc1cccc(-c2nnc(SCC(=O)NCCc3ccccc3)o2)c1 | 4 |
| O=C(CSc1nnc(-c2ccc(Cl)cc2Cl)o1)N1CCCCC1 | 4 |
| Cc1cccc(-c2noc(-c3ccc4c(c3)OCO4)n2)c1 | 4 |
| Cc1cc(OCc2nc(-c3ccccn3)no2)c(C)cc1Br | 4 |
| COc1cccc(-c2nc(-c3ccccc3)no2)c1 | 1.5 |
| O=C(NCc1cccnc1)c1ccccc1-c1nc(-c2ccccc2Cl)no1 | 4 |
| Clc1ccc(OCc2nc(-c3cccnc3)no2)c(Cl)c1 | 4 |
| Cc1ccc(-c2noc(-c3cccc(C)c3)n2)cc1 | 0 (active) |
| Brc1ccc(OCc2nc(-c3ccc4c(c3)OCO4)no2)cc1 | 4 |
| COc1ccc(NC(=O)CSc2nnc(-c3ccccc3C)o2)cc1 | 4 |
| Clc1ccccc1CSc1nnc(-c2ccncc2)o1 | 4 |
| Cc1ccc(OCc2nc(-c3ccc(Cl)cc3)no2)cc1 | 4 |
| O=C(CSc1nnc(-c2ccncc2)o1)Nc1cccc(Cl)c1Cl | 4 |
| Fc1cccc(-c2nc(-c3ccccc3)no2)c1 | 0 (active) |

| SMILES | survival and reproduction score |
| --- | --- |
| CCOc1nc(-c2ccc(C)cc2)ccc1-c1noc(-c2ccncc2)n1 | 4 |
| COc1ccc(-c2nnc(SCC(=O)Nc3ccc(Br)cc3C)o2)cc1 | 4 |
| Cc1ccccc1-c1noc(-c2cccc(Br)c2)n1 | 4 |
| Cc1ccc(-c2noc(-c3ccc(Br)cc3)n2)cc1 | 4 |
| Cc1cccc(NC(=O)CSc2nnc(-c3ccncc3)o2)c1C | 4 |
| COc1nc(C)ccc1-c1noc(-c2ccc(C)cc2)n1 | 4 |
| COc1ccccc1NC(=O)CSc1nnc(-c2ccccc2)o1 | 3.5 |
| Cc1cccc(-c2noc(-c3ccc(F)cc3)n2)c1 | 2 |
| Cc1cccc(-c2nnc(SCC(=O)Nc3ccccc3C(C)C)o2)c1 | 4 |
| O=C(CSc1nnc(-c2ccc(Cl)cc2)o1)Nc1nccs1 | 4 |
| COc1cccc(-c2nnc(SCC(=O)Nc3ccccc3)o2)c1 | 4 |
| CCOc1ccccc1-c1nnc(SCc2ccc(C(=O)OC)o2)o1 | 4 |
| COc1ccccc1-c1nc(-c2ccc(C)cc2)no1 | 4 |
| CCOc1ccc(NC(=O)CSc2nnc(-c3ccncc3)o2)cc1 | 4 |
| CCCc1ccc(-c2nc(-c3cccnc3)no2)cc1 | 0 (active) |
| O=C(CSc1nnc(-c2ccco2)o1)Nc1cccc(Cl)c1Cl | 4 |
| Cc1cc(Cl)ccc1OCc1nc(-c2ccncc2)no1 | 0.5 (active) |
| C=C(C)COc1ccc(-c2nc(-c3cccnc3)no2)cc1 | 3 |
| Cc1cc(OC(C)c2nc(-c3cccnc3)no2)ccc1Cl (centres undefined) | 4 |
